Experimental data: ChEMBL document CHEMBL1157539, “Thousands of chemical starting points for antimalarial lead identification” (Nature, 2010)
Several values for one entry are separate records, joined by “and”; a condition that tells them apart may be missing. Equal entries are not always repeated.

Assays:
Format in all cases: functional
[1] = system: Plasmodium falciparum; assay: GSK_TCMDC: Inhibition of Plasmodium falciparum 3D7 in whole red blood cells, using parasite LDH activity as an index of growth. Test compounds present at 2uM
[2] = system: Plasmodium falciparum; assay: GSK_TCMDC: Inhibition of Plasmodium falciparum Dd2 in whole red blood cells, using parasite LDH activity as an index of growth. Test compounds present at 2uM
[3] = system: HepG2; assay: GSK_TCMDC: Percent inhibition of human HepG2 cell line. Test compounds present at 10uM.

Structure (SMILES)	Inhibition [1]	Inhibition [2]	Inhibition [3]
CNC(=O)COc1ccc(Nc2nnc(-c3ccc(C)c(S(=O)(=O)NCC4CCCO4)c3)c3ccccc23)cc1 (centres undefined)	90%	68%	0%
CCNc1cc(C)nc(Nc2ccccc2)n1	92%	8%	16%
Cc1ccc(NC(=O)c2ccc(CN3CCCN(CCC(C)C)CC3)cc2)cc1C.O=C(O)C(F)(F)F	92%	17%	25%
CC(C)CCn1c(Sc2ccc(C#N)c([N+](=O)[O-])c2)nnc1-c1cccc(Cl)c1	96%	82%	33%
O=C(Nc1ccc(-c2ccc(-c3nc4ccccc4[nH]3)s2)cc1)Nc1ccsc1	100%	54%	25%
Cl.c1ccc(-c2nc3ccccc3[nH]2)c(Nc2ccnc3cc(-c4nccs4)ccc23)c1	100%	98%	0%
O=C(/C=C/c1cccc(C(F)(F)F)c1)NCCCCCN1CCC(c2c[nH]c3ccccc23)CC1	90%	14%	70%
O=C(NC1CCCc2ccccc21)C1CCCN(C(=O)c2ccc(O)c(-c3ccc(Cl)c(Cl)c3)c2)C1 (centres undefined)	88%	54%	0%
O=C(NCCCCN1CCC(c2ccc([N+](=O)[O-])cc2)CC1)c1ccc(NC(=O)c2ccc(Cl)cc2)cc1	100%	55%	15%
CCc1c(CCNCCCCCCNCCc2ccc3c(c2C)OCO3)ccc2c1OCO2.Cl	100%	7%	59%
Cc1cccc2nc(-c3cccc(-c4cccc(NC(=O)c5cnn6cccnc56)c4)c3)[nH]c12	100%	17%	14%
Cn1cnc(CCNC(=O)c2cccc(-c3ccc(-c4nc5cc(F)ccc5[nH]4)cc3)c2)c1	88%	5%	26%
C=CCc1c(C(=O)NCC23CC4CC(CC(C4)C2)C3)nc2ccccc2c1O	86%	79%	40%
CCc1cc(NC2CCN(C)CC2)nc(Nc2cccc(OC)c2)n1	93%	37%	22%
COc1cccc(-n2ncc3c(N/N=C/c4ccc(CN(C)CCN(C)C)cc4)ncnc32)c1	100%	91%	29%
Cc1ccc(CNC(=O)[C@H](Cc2ccccc2)Nc2cc(C)nc(NCc3ccccc3C)n2)cc1.O=C(O)C(F)(F)F	97%	50%	23%
Cn1cnc(CCNC(=O)c2ccc(-c3cccc(-c4nc5cc(C(F)(F)F)ccc5[nH]4)c3)cc2)c1	100%	93%	25%
Cc1[nH]c(C)c(C(F)(F)F)c(=O)c1-c1ccc(Oc2ccc(OC(F)(F)F)cc2)cc1	97%	96%	0%
COc1ccc2ncc(F)c(CCN3CC(O)C(CNCc4nc5c(cc4Cl)OCC(=O)N5)C3)c2n1.Cl (centres undefined)	93% and 90%	23% and 15% and 30%	12% and 13% and 5%
CN1CCC(Oc2ccc(Nc3nccc(NCC(O)c4ccccc4)n3)cc2Cl)CC1 (centres undefined)	100%	99%	46%

Structure (SMILES)	Inhibition [1]	Inhibition [2]	Inhibition [3]
COc1ccc(CN2CCCC(C(=O)c3ccc(C(F)(F)F)cc3)C2)c(O)c1 (centres undefined)	98%	88%	0%
Cc1[nH]c(C)c(-c2ccc(-c3cccc(C(F)(F)F)c3)nc2)c(=O)c1Br	97%	96%	28%
O=C(Nc1cccc(-c2ccc(-c3nc4cc(C(F)(F)F)ccc4[nH]3)s2)c1)c1cccnc1	100%	99%	74%
CCCCCCN1CCC(NCc2ccc(CN(C)C)cc2)CC1.O=C(O)C(F)(F)F	92%	26%	18%
COc1ccc(Cn2c(Nc3cccc(C(F)(F)F)c3)nc3ccc(C(=O)NCCN4CCCC4)cc32)cc1Cl	100%	6%	14%
O=C(O)C(F)(F)F.O=c1[nH]ccc2nc(N[C@@H]3CCNC3)nc(Nc3ccc4c(c3)S(=O)(=O)CC4)c12	100%	99%	0%
CCn1c(-c2nonc2N)nc2c(-c3ccccc3)ncc(OCCCCNCCc3ncc[nH]3)c21.O=C(O)C(F)(F)F	92%	42%	34%
NC(=O)c1ccccc1OCC(=O)Nc1cccc(-c2ccc(-c3nc4ccccc4[nH]3)cc2)c1	95%	46%	66%
COc1ccc2sc(CNCCCNc3cc(=O)c4ccccc4[nH]3)c(Cl)c2c1.Cl	85%	42%	1%
Cc1nc(-c2cccc(C(=O)N(Cc3cncn3Cc3cccc(C(F)(F)F)c3)CC3CC3)c2)cs1	97%	17%	7%
CC1CN(Cc2cccc(-c3ccc(-c4nc5cc(F)ccc5[nH]4)cc3)c2)CC(C)O1.O=C(O)C(F)(F)F (centres undefined)	87%	88%	45%
Cc1cccc2nc(-c3ccc(-c4ccc(CNCCCN5CCCC5=O)cc4)cc3)[nH]c12.O=C(O)C(F)(F)F	100%	47%	7%
Cc1cccc2nc(-c3cccc(-c4cccc(NC(=O)C(C)CN(C)C)c4)c3)[nH]c12 (centres undefined)	100%	97%	16%
O=C(NC1CCN(Cc2ccccc2)CC1)c1ccc2c(=O)n(Cc3ccc(Cl)cc3)c(=S)[nH]c2c1	100%	100%	16%
O=C(O)C[C@H](NC(=O)[C@@H]1CCCN1C(=O)c1cccc(-c2ccc(Cl)c(Cl)c2)c1)C(=O)O	84%	0%	0%
O=C(Cn1c(SCc2cccc(F)c2F)cc(=O)c2ccccc21)N(Cc1ccc(-c2ccc(C(F)(F)F)cc2)cc1)C1CCN(CCO)CC1	89%	81%	50%
CC(C)(CNCc1ccc(F)c(F)c1)c1nc(-c2ccc(Cl)c(O)c2)c(-c2ccncc2)[nH]1.Cl	100%	89%	74%
CNCC(C)(C)c1nc(-c2ccc(Cl)c(O)c2)c(-c2ccncc2)[nH]1.Cl	98%	96%	46%
COc1ccc(-n2ccnc2SCC(=O)Nc2cc(C)ccc2C)c(OC)c1	94%	93%	2%
O=C(O)C(F)(F)F.c1cc(CNCCc2ccncc2)cc(-c2ccc(-c3nc4ccccc4[nH]3)s2)c1	100%	97%	1%

Structure (SMILES)	Inhibition [1]	Inhibition [2]	Inhibition [3]
COCCOC(=O)C(=O)c1c(-c2ccccc2)c(-c2ccc(OC)c(OC)c2)c2c3cc(OC)c(OC)cc3ccn12	100%	100%	4%
CC(C)CNc1c2c(nc3cnn(-c4c5c(nc6cn[nH]c46)CCCC5)c13)CCCC2	100%	0%	7%
CN1CCc2ccc(NC(=O)Nc3cccc([N+](=O)[O-])c3)cc2C1	87%	3%	0%
Cc1[nH]c2ccccc2c1C(=O)C(C)Sc1nnc(-c2ccccc2Br)[nH]1 (centres undefined)	100%	100%	0%
CC(CCCCOCCc1ccccc1)NCC(O)c1cc(Cl)c(N)c(Cl)c1 (centres undefined)	96%	95%	0%
Nc1nc(N)c2c(ccc3c2ccn3C2C=CCCC2)n1 (centres undefined)	94%	65%	68%
COc1cc(NC2CCCC(NCc3cn(S(=O)(=O)c4ccccc4)c4ccccc34)C2)nc2ccccc12 (centres undefined)	100%	61%	4%
CC(C)[C@H](NC(=O)c1ccc(O)c(-c2cccc(C(F)(F)F)c2)c1)C(=O)NCCN1CCCCC1	99%	29%	3%
O=S(=O)(Nc1cccc(CCN2CCC(N3CCCCC3)CC2)c1)c1cccc(C(F)(F)F)c1	100%	13%	25%
CCCN(Cc1nnc(-c2cccs2)o1)C(=O)CSc1nnnn1-c1ccc(C)c(C)c1	96%	80%	0%
CCOc1ccc(C(=O)N2CCOC(CCN3CCC(c4ccccc4)CC3)(c3ccc(Cl)c(Cl)c3)C2)cc1 (centres undefined)	88%	71%	14%
CCn1cc2c3c(cc(C(=O)N[C@@H](Cc4ccccc4)[C@H](O)CNCc4cccc(OC)c4)cc31)N(C)S(=O)(=O)CC2	99%	97%	0%
O=C(NC1CCN(CCN2CCc3ccccc3CC2)CC1)c1ccc(-c2ccc(C(F)(F)F)cc2)cc1	99%	43%	45%
CCn1c(-c2nonc2N)nc2c(-c3cccc(NC(=O)Nc4cccc(C#N)c4)c3)ncc(OCCCN)c21.O=C(O)C(F)(F)F	92%	80%	37%
COc1ccc2nccc([C@@H](O)CN3CCC(NCc4cc5cccnc5[nH]4)CC3)c2n1.O=C(O)C(=O)O	90%	0%	7%
COc1cccc(C(=O)Nc2ccc(S(=O)(=O)c3cc4c(cc3OC)CCN(C)CC4)cc2)c1	86%	3%	0%
O=C(Nc1cccc(CN2CCCN(Cc3ccc(O)cc3)CC2)c1)c1cc2ccccc2o1.O=C(O)C(F)(F)F	95%	62%	10%
O=c1cc(NCCCNC2CCOc3c(Cl)cccc32)[nH]c2ccccc12 (centres undefined)	96%	27%	0%
